About 7,900 targets were measured; listed, in parts, are those with a hit and a random draw of the rest. About 0.6% of all pairs of compound and target were hits.
How the values were obtained:
Assay in all cases: log2 fold change, soluble protein after heating vs DMSO (PISA); higher = thermal stabilisation; K562 cells, 10 uM, 30 min; active = over 0.2 and 3.5 SD of the protein, either way, in both replicates (recomputed)
sotrastaurin = compound: CN1CCN(c2nc(C3=C(c4c[nH]c5ccccc45)C(=O)NC3=O)c3ccccc3n2)CC1 [sotrastaurin]
Procedure, shortened: (§1)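 K562 cells at 2×10^6 cells/mL were exposed to 10 μM compound for 30 min, then aliquots were heated for 3 min across 48°C-58°C, pooled, and extracted in PBS containing 0.5% NP-40 at 4°C. The supernatant after 21,000xg for 90 min was taken as soluble protein and measured by TMTpro 16plex LC-MS/MS with channel sums equalised. Thermal stability is reported relative to control samples, with values from duplicates. Fold changes are given on a log2 scale.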

alvocidib = compound: CN1CC[C@H](c2c(O)cc(O)c3c(=O)cc(-c4ccccc4Cl)oc23)[C@H](O)C1 [alvocidib]
Procedure, shortened: as §1

Tubastatin A = compound: CN1CCc2c(c3ccccc3n2Cc2ccc(C(=O)NO)cc2)C1 [Tubastatin A]
Procedure, shortened: as §1

[1] = compound: CNC(=O)C1=CC=CC=C1NC2=NC(=NC=C2Cl)NC3=C(C=C(C=C3)N4CCOCC4)OC
Procedure, shortened: as §1

defactinib = compound: CNC(=O)c1ccc(Nc2ncc(C(F)(F)F)c(NCc3nccnc3N(C)S(C)(=O)=O)n2)cc1 [defactinib]
Procedure, shortened: as §1

rucaparib = compound: CNCc1ccc(-c2[nH]c3cc(F)cc4c3c2CCNC4=O)cc1 [rucaparib]
Procedure, shortened: as §1

encorafenib = compound: COC(=O)N[C@@H](C)CNc1nccc(-c2cn(C(C)C)nc2-c2cc(Cl)cc(NS(C)(=O)=O)c2F)n1 [encorafenib]
Procedure, shortened: as §1

[2] = compound: COC(=O)[C@H](CCSC)NC(=O)C1=C(C=C(C=C1)NC[C@H](CS)N)C2=CC=CC=C2
Procedure, shortened: as §1

[3] = compound: COC1=CC=C(C=C1)CN2C=CC3=C2C=C(C=C3)C(=O)NO
Procedure, shortened: as §1

filanesib = compound: CON(C)C(=O)N1N=C(c2cc(F)ccc2F)S[C@@]1(CCCN)c1ccccc1 [filanesib]
Procedure, shortened: as §1

zotarolimus = compound: CO[C@H]1C[C@@H]2CC[C@@H](C)[C@@](O)(O2)C(=O)C(=O)N2CCCC[C@H]2C(=O)O[C@H]([C@H](C)C[C@@H]2CC[C@H](n3cnnn3)[C@H](OC)C2)CC(=O)[C@H](C)/C=C(\C)[C@@H](O)[C@@H](OC)C(=O)[C@H](C)C[C@H](C)/C=C/C=C/C=C/1C [zotarolimus]
Procedure, shortened: as §1

idasanutlin = compound: COc1cc(C(=O)O)ccc1NC(=O)[C@@H]1N[C@@H](CC(C)(C)C)[C@](C#N)(c2ccc(Cl)cc2F)[C@H]1c1cccc(Cl)c1F [idasanutlin]
Procedure, shortened: as §1

alisertib = compound: COc1cc(Nc2ncc3c(n2)-c2ccc(Cl)cc2C(c2c(F)cccc2OC)=NC3)ccc1C(=O)O [alisertib]
Procedure, shortened: as §1

[4] = compound: COc1cc2nc(-c3cc(F)ccc3O)nc(N[C@@H]3CNC[C@H]3C(C)(C)O)c2cc1OC
Procedure, shortened: as §1

[5] = compound: COc1cccc2cc(-c3nc([C@H]4CC[C@H](C(=O)O)CC4)n4ncnc(N)c34)[nH]c12
Procedure, shortened: as §1

lapatinib = compound: CS(=O)(=O)CCNCc1ccc(-c2ccc3ncnc(Nc4ccc(OCc5cccc(F)c5)c(Cl)c4)c3c2)o1 [lapatinib]
Procedure, shortened: as §1

pictilisib = compound: CS(=O)(=O)N1CCN(Cc2cc3nc(-c4cccc5[nH]ncc45)nc(N4CCOCC4)c3s2)CC1 [pictilisib]
Procedure, shortened: as §1

gefitinib = compound: COc1cc2ncnc(Nc3ccc(F)c(Cl)c3)c2cc1OCCCN1CCOCC1 [gefitinib]
Procedure, shortened: as §1

saracatinib = compound: CN1CCN(CCOc2cc(OC3CCOCC3)c3c(Nc4c(Cl)ccc5c4OCO5)ncnc3c2)CC1 [saracatinib]
Procedure, shortened: as §1

[6] = compound: CNc1nc(-c2ccc3c(N)n[nH]c3c2)cc(N2C[C@@H](C(=O)NC3CCCCC3)CC[C@H]2C)n1
Procedure, shortened: as §1

Measured: log2 fold change

UBA52 (UniProt P62987)
inactive: sotrastaurin -0.029 | alvocidib 0.339 | Tubastatin A -0.004 | [1] -0.008 | defactinib 0.221 | rucaparib 0.421 | encorafenib 0.152 | [2] 0.08 | [3] 0 | filanesib 0.519 | zotarolimus -0.171 | idasanutlin 0.308 | alisertib -0.131 | [4] -0.203 | [5] -0.275 | lapatinib 0.141 | pictilisib -0.177

UBAP2L (UniProt F8W726)
inactive: Tubastatin A -0.039 | [1] -0.05 | rucaparib -0.006 | encorafenib -0.021 | alisertib -0.074 | [4] -0.069 | gefitinib -0.012 | [5] -0.084 | lapatinib 0.067 | pictilisib 0.078

TMEM104 (UniProt Q8NE00)
Sequence of UniProt Q8NE00 (Q8NE00 whole entry, looked up): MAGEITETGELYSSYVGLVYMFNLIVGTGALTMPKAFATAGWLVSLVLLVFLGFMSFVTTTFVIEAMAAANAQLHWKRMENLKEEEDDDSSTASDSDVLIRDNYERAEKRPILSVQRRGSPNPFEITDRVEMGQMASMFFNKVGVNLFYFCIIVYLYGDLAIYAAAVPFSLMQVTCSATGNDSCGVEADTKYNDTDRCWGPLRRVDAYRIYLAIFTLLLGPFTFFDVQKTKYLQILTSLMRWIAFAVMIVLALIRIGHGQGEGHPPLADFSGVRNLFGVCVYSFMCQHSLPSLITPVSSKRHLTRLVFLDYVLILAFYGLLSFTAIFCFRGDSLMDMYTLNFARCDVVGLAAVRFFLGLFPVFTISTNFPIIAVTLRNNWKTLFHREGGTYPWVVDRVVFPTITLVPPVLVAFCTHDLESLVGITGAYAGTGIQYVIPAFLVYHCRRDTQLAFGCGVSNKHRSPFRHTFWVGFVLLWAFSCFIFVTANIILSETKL
inactive: saracatinib -0.024 | alvocidib -0.013 | [1] -0.007 | rucaparib 0.06 | [6] -0.122 | encorafenib 0.056 | [3] 0.134 | zotarolimus -0.01 | idasanutlin -0.081 | alisertib -0.012 | [4] 0.016 | gefitinib 0.061 | [5] 0.164 | lapatinib -0.156 | pictilisib -0.341

WDR46, A0A0G2JJL1
inactive: saracatinib 0.065 | sotrastaurin 0.052 | Tubastatin A -0.095 | [1] 0.007 | defactinib 0.408 | rucaparib 0.293 | [6] 0.119 | encorafenib 0.044 | [2] -0.138 | [3] -0.108 | filanesib 0.533 | alisertib -0.167 | [4] -0.134 | gefitinib 0.039 | [5] -0.207 | lapatinib 0.154

TOM1L2 (UniProt Q6ZVM7)
Sequence of UniProt Q6ZVM7 (Q6ZVM7 whole entry, looked up): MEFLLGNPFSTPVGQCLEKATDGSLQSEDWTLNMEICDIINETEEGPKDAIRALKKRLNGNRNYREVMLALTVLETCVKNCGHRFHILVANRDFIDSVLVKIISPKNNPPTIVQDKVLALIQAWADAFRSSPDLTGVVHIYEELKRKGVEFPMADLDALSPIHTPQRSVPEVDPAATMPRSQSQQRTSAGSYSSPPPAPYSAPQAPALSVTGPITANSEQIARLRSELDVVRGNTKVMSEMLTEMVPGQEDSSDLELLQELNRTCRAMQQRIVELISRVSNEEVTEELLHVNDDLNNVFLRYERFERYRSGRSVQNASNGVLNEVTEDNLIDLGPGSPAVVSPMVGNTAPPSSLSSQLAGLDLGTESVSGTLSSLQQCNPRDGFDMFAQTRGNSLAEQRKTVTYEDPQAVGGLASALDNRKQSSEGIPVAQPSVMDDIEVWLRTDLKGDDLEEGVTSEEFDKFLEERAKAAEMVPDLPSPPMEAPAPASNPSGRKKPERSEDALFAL
inactive: saracatinib -0.02 | sotrastaurin -0.091 | [1] -0.102 | defactinib -0.072 | [6] -0.05 | [2] 0.058 | [3] -0.04 | filanesib 0.029 | zotarolimus -0.036 | idasanutlin -0.002 | gefitinib 0.028
active: alvocidib -0.357

USP48 (UniProt Q86UV5)
Sequence of UniProt Q86UV5 (Q86UV5 whole entry, looked up): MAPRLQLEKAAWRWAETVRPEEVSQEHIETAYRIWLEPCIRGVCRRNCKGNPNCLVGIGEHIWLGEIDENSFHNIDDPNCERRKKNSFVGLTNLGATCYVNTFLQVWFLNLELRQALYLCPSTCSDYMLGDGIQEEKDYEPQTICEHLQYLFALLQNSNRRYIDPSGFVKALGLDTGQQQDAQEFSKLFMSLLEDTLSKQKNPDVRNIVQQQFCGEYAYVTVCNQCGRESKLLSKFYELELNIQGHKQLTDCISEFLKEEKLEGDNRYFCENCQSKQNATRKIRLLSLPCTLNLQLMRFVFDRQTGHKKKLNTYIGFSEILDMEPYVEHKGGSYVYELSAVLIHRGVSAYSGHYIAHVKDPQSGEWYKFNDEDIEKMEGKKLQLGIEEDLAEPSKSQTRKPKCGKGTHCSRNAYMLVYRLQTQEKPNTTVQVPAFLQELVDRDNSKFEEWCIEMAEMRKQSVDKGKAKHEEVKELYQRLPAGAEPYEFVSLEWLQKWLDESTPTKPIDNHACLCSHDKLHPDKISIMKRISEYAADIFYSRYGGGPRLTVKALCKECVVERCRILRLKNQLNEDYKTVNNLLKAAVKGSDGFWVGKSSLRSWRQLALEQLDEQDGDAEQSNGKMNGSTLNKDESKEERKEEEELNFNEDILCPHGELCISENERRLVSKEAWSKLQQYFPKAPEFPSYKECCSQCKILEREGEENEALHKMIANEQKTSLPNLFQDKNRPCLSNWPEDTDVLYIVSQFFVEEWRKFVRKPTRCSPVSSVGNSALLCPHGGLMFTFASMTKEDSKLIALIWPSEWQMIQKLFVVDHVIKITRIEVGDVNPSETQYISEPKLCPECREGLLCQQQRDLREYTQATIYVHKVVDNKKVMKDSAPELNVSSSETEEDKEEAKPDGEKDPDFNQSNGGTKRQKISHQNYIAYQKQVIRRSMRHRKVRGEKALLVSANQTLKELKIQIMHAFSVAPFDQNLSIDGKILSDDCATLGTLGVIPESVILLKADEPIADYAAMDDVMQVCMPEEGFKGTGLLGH
inactive: sotrastaurin -0.123 | [1] -0.045 | rucaparib -0.102 | encorafenib 0.318 | filanesib -0.016 | alisertib 0.19 | gefitinib 0.053 | [5] -0.031

WARS1 (UniProt G3V277)
inactive: sotrastaurin 0.021 | Tubastatin A 0.005 | [1] -0.052 | defactinib 0 | [2] 0.14 | [3] -0.163 | filanesib 0.066 | idasanutlin 0.127 | alisertib 0.04 | gefitinib 0.021 | [5] 0.145 | pictilisib 0.095

TOM1 (UniProt O60784)
Sequence of UniProt O60784 (O60784 whole entry, looked up): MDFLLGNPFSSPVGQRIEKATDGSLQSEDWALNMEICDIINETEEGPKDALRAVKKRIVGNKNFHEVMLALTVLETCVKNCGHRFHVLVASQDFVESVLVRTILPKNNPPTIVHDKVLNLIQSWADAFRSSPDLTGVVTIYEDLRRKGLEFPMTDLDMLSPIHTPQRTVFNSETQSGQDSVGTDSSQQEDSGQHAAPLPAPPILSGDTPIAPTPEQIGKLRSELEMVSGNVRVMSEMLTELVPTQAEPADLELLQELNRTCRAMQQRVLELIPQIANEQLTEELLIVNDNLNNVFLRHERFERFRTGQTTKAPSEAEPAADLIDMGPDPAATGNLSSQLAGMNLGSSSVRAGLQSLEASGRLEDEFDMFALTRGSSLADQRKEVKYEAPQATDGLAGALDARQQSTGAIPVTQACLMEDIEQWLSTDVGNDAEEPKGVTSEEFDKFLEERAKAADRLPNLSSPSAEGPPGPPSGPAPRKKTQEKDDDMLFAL
inactive: sotrastaurin -0.033 | Tubastatin A 0.002 | [1] -0.113 | [3] 0.078 | filanesib -0.061 | alisertib 0.103 | [5] 0.094 | pictilisib 0.171

TUBA4A (UniProt C9JJQ8)
inactive: saracatinib -0.148 | sotrastaurin -0.084 | alvocidib -0.191 | Tubastatin A 0.147 | defactinib -0.215 | rucaparib 0.186 | [6] 0.131 | encorafenib 0.078 | [2] -0.055 | [3] 0.083 | filanesib 0.016 | zotarolimus -0.041 | [4] 0.052 | lapatinib 0.018

TMEM9B (UniProt Q9NQ34)
Sequence of UniProt Q9NQ34 (Q9NQ34 whole entry, looked up): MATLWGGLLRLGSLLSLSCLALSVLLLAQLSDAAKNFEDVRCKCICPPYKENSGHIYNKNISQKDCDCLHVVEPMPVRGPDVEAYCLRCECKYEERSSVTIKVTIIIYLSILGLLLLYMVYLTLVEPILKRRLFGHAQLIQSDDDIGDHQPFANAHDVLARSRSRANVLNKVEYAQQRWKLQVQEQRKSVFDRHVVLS
inactive: sotrastaurin 0.019 | alvocidib 0.075 | Tubastatin A -0.033 | [1] -0.029 | defactinib -0.029 | rucaparib -0.02 | encorafenib 0.063 | [2] -0.001 | [3] 0.001 | filanesib -0.039 | zotarolimus 0.014 | idasanutlin 0.036 | alisertib -0.032 | [4] 0.011 | gefitinib -0.047 | [5] -0.068 | lapatinib -0.118 | pictilisib 0.07

TMEM184C (UniProt Q9NVA4)
Sequence of UniProt Q9NVA4 (Q9NVA4 whole entry, looked up): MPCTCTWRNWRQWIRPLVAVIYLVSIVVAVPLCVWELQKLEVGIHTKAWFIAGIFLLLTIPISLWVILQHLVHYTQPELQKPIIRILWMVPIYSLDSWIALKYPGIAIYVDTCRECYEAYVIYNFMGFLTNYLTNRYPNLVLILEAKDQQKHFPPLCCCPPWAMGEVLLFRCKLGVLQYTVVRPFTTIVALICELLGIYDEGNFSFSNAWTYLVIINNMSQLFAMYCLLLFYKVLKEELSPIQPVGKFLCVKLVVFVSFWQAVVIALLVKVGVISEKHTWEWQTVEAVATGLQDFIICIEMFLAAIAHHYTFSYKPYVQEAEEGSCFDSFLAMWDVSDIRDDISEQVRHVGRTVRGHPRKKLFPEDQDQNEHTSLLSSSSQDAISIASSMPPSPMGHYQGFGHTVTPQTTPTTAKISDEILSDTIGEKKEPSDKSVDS
inactive: saracatinib 0.022 | sotrastaurin 0.139 | alvocidib -0.123 | Tubastatin A 0.022 | defactinib -0.049 | rucaparib 0.028 | [6] -0.182 | encorafenib 0.051 | [2] 0.118 | [3] -0.006 | filanesib 0.162 | zotarolimus -0.11 | idasanutlin -0.112 | alisertib 0.059 | gefitinib -0.043 | [5] 0.077 | pictilisib 0.162

UCHL5 isoform 3 (UniProt Q9Y5K5)
Sequence of UniProt Q9Y5K5 (Q9Y5K5 whole entry, looked up): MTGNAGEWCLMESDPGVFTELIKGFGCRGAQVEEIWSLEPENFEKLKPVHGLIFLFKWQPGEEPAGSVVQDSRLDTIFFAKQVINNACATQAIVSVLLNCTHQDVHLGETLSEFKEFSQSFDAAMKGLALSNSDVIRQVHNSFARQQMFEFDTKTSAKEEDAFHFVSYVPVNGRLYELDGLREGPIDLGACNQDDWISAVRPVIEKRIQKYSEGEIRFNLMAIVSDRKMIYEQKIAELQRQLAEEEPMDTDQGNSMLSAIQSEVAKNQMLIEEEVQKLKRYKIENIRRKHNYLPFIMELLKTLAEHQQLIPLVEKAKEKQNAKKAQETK
inactive: sotrastaurin -0.292 | alvocidib -0.156 | Tubastatin A -0.035 | [1] 0.136 | defactinib 0.03 | rucaparib -0.08 | encorafenib 0.241 | [2] -0.254 | [3] 0.229 | filanesib -0.13 | zotarolimus 0.227 | idasanutlin 0.057 | alisertib 0.072 | [4] 0.036 | gefitinib -0.04 | [5] 0.16 | lapatinib -0.07

TXNRD1 isoform 7 (UniProt Q16881)
Sequence of UniProt Q16881 (Q16881 whole entry, looked up): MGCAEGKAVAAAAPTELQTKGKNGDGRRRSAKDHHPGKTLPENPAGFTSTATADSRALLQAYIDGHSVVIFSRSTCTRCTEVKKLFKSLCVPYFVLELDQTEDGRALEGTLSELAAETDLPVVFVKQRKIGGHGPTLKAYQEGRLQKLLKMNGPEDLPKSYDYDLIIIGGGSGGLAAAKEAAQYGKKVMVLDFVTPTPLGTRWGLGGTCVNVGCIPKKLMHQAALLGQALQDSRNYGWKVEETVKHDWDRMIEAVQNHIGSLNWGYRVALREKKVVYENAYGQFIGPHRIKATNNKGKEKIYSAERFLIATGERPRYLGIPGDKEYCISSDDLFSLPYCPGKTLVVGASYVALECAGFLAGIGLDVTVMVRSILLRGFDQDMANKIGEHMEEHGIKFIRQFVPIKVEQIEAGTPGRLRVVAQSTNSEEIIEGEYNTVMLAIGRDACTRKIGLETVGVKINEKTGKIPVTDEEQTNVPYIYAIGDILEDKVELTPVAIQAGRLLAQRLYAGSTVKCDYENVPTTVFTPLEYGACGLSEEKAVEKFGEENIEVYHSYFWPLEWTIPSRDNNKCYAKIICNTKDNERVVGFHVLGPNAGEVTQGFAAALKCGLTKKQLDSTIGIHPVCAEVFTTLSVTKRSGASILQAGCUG
inactive: saracatinib -0.202 | sotrastaurin 0.019 | [1] -0.364 | defactinib -0.194 | rucaparib 0.263 | [6] 0.065 | encorafenib -0.085 | [2] 0.062 | filanesib -0.034 | [4] 0.242 | lapatinib -0.07 | pictilisib 0.037

— the supplement of paper PMC10849652
